In all, about 81,000 sequences were measured (“one-hybrid fitness for binding parS DNA”: median about -0.17, highest 2% from about 0.51 on). This excerpt belongs to a sample that is enriched for the highest values.
B1: Caulobacter ParB omega fusion; a variant is named by its letters at X, in order, B8GW30 (parent)
chain: MESVVVGEPGMSEGRRGLGRGLSALLGEVDAAPAQAPGEQLGGSREAPIEILQRNPDQPRRTFREEDLEDLSNSIREKGVLQPILVRPSPDTAGEYQIVAGERAWRAAQRAGLKTVPIMVRELDDLAVLEIGIIENVQRADLNVLEEALSYKVLMEKFERTQENIAQTIGKSXSHVANXMRLLXLPDEVQSYLVSGELTAXHARAIAAAADPVALAKQIIEGGLSVRETEALARKAPNLSAGKSKGGRPPRVKDTDTQALESDLSSVLGLDVSIDHRGSTGTLTITYATLEQLDDLCNRLTRGI

Variants of: B1
Assay: one-hybrid fitness for binding parS DNA (scaled: cognate 1, non-cognate 0); higher = stronger binding
Conditions: with parS DNA site
Summary of the method: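 Pre- and post-selection plasmids were Illumina-sequenced, three replicate libraries were pooled, and any variant with under 10 reads was removed. The libraries were Caulobacter ParB with four specificity codons randomised, selected in E. coli USO through a HIS3 reporter whose site is 19 bp from the promoter. Cells grew 48 hours at 37°C on M9 without histidine, with 0.1 mM IPTG and 5 mM 3-AT. Fitness is the log change in variant-to-wild-type read ratio, rescaled against cognate and non-cognate.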

Variant	one-hybrid fitness for binding parS DNA
SSYC	≤ 0.2
RIKM	0.325
RIVT	0.788
RIKF	0.303
RIKT	0.772
RIVH	≤ 0.2
RIVN	0.407
RAFM	0.331
RAFF	0.249
RAFC	0.925
RAAR	≤ 0.2
RAAY	0.478
RAAC	0.98
SIFS	≤ 0.2
QSTM	≤ 0.2
HPTI	≤ 0.2
NRIA	≤ 0.2
RRIA	0.828
RRPA	0.574
RCPA	0.432
RPPA	≤ 0.2
NRNI	≤ 0.2
YNMN	≤ 0.2
KQFG	≤ 0.2

Variant	one-hybrid fitness for binding parS DNA
NYTR	≤ 0.2
EPTE	≤ 0.2
PWQI	≤ 0.2
FKHA	≤ 0.2
NRKT	≤ 0.2
RRVT	0.607
RRKE	≤ 0.2
RRVK	≤ 0.2
RRKT	0.59
RRVF	≤ 0.2
VTCL	≤ 0.2
GDYG	≤ 0.2
HEET	≤ 0.2
ALQS	≤ 0.2
RATT	0.915
RATQ	≤ 0.2
RITF	0.254
RITT	0.931
RPTT	≤ 0.2
RHTR	≤ 0.2
RATK	≤ 0.2
RCTT	0.949
RITM	0.319
RHTQ	≤ 0.2

Variant	one-hybrid fitness for binding parS DNA
RETT	≤ 0.2
RHTT	0.868
VVST	≤ 0.2
HWNY	≤ 0.2
MEIG	≤ 0.2
RTTT	0.917
RRTY	0.398
RMTL	≤ 0.2
RTTF	0.253
RLTY	0.48
RLTR	≤ 0.2
RMTT	0.945
RMTY	0.497
RRTT	0.565
RRTF	≤ 0.2
RLTT	0.956
RTTD	≤ 0.2
VTRD	≤ 0.2
SSGG	≤ 0.2
QKKR	≤ 0.2
CTAV	≤ 0.2
PDQD	≤ 0.2
DVDG	≤ 0.2
RSTR	≤ 0.2

Variant	one-hybrid fitness for binding parS DNA
RKTT	0.754
RFTT	0.836
RKTF	≤ 0.2
DFTT	≤ 0.2
RKTY	0.353
RDTT	≤ 0.2
RSTT	0.895
RFTD	≤ 0.2
CALF	≤ 0.2
HDLT	≤ 0.2
WILE	≤ 0.2
CTPG	≤ 0.2
CPIR	≤ 0.2
QLLW	≤ 0.2
TAMD	≤ 0.2
VFPY	≤ 0.2
RKVC	0.868
RKVQ	≤ 0.2
RKKQ	≤ 0.2
RKKC	0.694
RKKR	≤ 0.2
RKVP	≤ 0.2
WLFR	≤ 0.2
ESLF	≤ 0.2

Variant	one-hybrid fitness for binding parS DNA
DFNL	≤ 0.2
RNAP	≤ 0.2
RNFQ	≤ 0.2
RNAC	0.754
RNFM	≤ 0.2
RNFC	0.627
RNAN	0.301
AKFS	≤ 0.2
MTSR	≤ 0.2
VNNR	≤ 0.2
RRHD	≤ 0.2
RRHP	≤ 0.2
RRHK	≤ 0.2
RRHH	≤ 0.2
RRHS	0.645
RRHN	0.689
LFLC	≤ 0.2
DLIT	≤ 0.2
RDNY	≤ 0.2
TIRM	≤ 0.2
VENG	≤ 0.2
NEVT	≤ 0.2
GRRY	≤ 0.2
QQLD	≤ 0.2

Variant	one-hybrid fitness for binding parS DNA
MQRR	≤ 0.2
PCLL	≤ 0.2
ARAW	≤ 0.2
RIVM	0.281
RIVC	0.942
RIVQ	≤ 0.2
RIKQ	≤ 0.2
RIKR	≤ 0.2
RIKC	0.805
MKRV	≤ 0.2
RFFC	0.674
RFFN	0.262
NFAC	≤ 0.2
RFAN	0.372
RFFY	0.269
RFAC	0.91
WGLC	≤ 0.2
MPTN	≤ 0.2
GFLD	≤ 0.2
EFEC	≤ 0.2
RQFN	0.363
RQFD	≤ 0.2
RQAR	≤ 0.2
RQFG	0.917

Variant	one-hybrid fitness for binding parS DNA
RQAG	1
RQAY	0.444
WVPR	≤ 0.2
RQWH	≤ 0.2
RQAP	≤ 0.2
RQSS	0.979
RQQP	≤ 0.2
RQAS	0.988
RQQD	≤ 0.2
RQWP	≤ 0.2
RQAH	≤ 0.2
RQWS	0.959
RQSN	0.438
RQQS	0.987
RQSP	≤ 0.2
KHSR	≤ 0.2
ICNS	≤ 0.2
TSSN	≤ 0.2
FLHK	≤ 0.2
SFKN	≤ 0.2
PRKR	≤ 0.2
NSVS	≤ 0.2
GRDV	≤ 0.2
RQLP	≤ 0.2

Variant	one-hybrid fitness for binding parS DNA
RQYN	0.393
RQFS	0.957
RQLN	0.439
RQYS	1
RQFH	≤ 0.2
RQCH	≤ 0.2
RQLS	1.02
RQYP	≤ 0.2
RQCN	0.416
RQCS	0.976
RQFP	≤ 0.2
AMKF	≤ 0.2
SCQY	≤ 0.2
YPKA	≤ 0.2
IKCR	≤ 0.2
AFFR	≤ 0.2
MTRW	≤ 0.2
RQHN	0.425
RQRD	≤ 0.2
RQRN	0.451
RQGS	0.978
RQHP	≤ 0.2
RQGN	0.441
RQRS	0.918

Variant	one-hybrid fitness for binding parS DNA
RQGP	≤ 0.2
RQHS	0.988
KTML	≤ 0.2
PITI	≤ 0.2
GSLR	≤ 0.2
VPIR	≤ 0.2
RTEG	0.893
RREG	0.915
RREK	≤ 0.2
RDEG	≤ 0.2
RHEH	≤ 0.2
RPEG	≤ 0.2
RCEG	0.915
RHEP	≤ 0.2
RHEG	0.898
RTEF	0.202
RREY	0.295
RTEQ	≤ 0.2
TLIV	≤ 0.2
SWMS	≤ 0.2
PFMN	≤ 0.2
ASAS	≤ 0.2
TTEV	≤ 0.2
EKIY	≤ 0.2

Variant	one-hybrid fitness for binding parS DNA
VYPH	≤ 0.2
PRMG	≤ 0.2
VNWT	≤ 0.2
LVHA	≤ 0.2
SFKQ	≤ 0.2
RMEG	0.86
RIEI	≤ 0.2
RKEF	≤ 0.2
RAEP	≤ 0.2
RMEI	≤ 0.2
RAEH	≤ 0.2
RIEG	0.771
RMEL	≤ 0.2
RKEG	0.949
RKED	≤ 0.2
RIED	≤ 0.2
RAEG	0.852
HTCW	≤ 0.2
CSFT	≤ 0.2
DPQT	≤ 0.2
PMYE	≤ 0.2
ASIR	≤ 0.2
REEG	≤ 0.2
RLEG	0.925

Variant	one-hybrid fitness for binding parS DNA
RGEG	0.474
RSEG	0.802
RFEG	0.731
DFEG	≤ 0.2
NFEG	≤ 0.2
RLED	≤ 0.2
RLEN	0.4
HYRI	≤ 0.2
IEVV	≤ 0.2
YPPA	≤ 0.2
NRYK	≤ 0.2
SSLC	≤ 0.2
PCWL	≤ 0.2
TTWY	≤ 0.2
CCRS	≤ 0.2
RMFK	≤ 0.2
RMFY	0.492
RMAP	0.205
RMAD	0.207
RMAG	1.01
RMFG	1
LSRQ	≤ 0.2
RFMR	≤ 0.2
RIPC	0.626

Variant	one-hybrid fitness for binding parS DNA
RIIM	0.273
RIIC	0.901
RIIF	≤ 0.2
RIPM	≤ 0.2
RIPY	0.232
SCFV	≤ 0.2
QTMW	≤ 0.2
SRTC	≤ 0.2
RICK	0.208
RIQT	0.886
RIWT	0.83
RIWF	0.282
RIGK	≤ 0.2
RICD	≤ 0.2
RIWN	0.455
RIGT	0.924
RIQN	0.449
RIQP	≤ 0.2
RICT	0.853
RIGQ	0.204
LPLM	≤ 0.2
WSVC	≤ 0.2
AQMM	≤ 0.2
DELW	≤ 0.2

Variant	one-hybrid fitness for binding parS DNA
QKSV	≤ 0.2
HVTI	≤ 0.2
GLLA	≤ 0.2
RIDF	0.257
RIST	0.929
RINN	0.469
RISQ	≤ 0.2
RIYP	0.203
RINT	0.914
RIDT	0.725
RIYD	≤ 0.2
RINP	≤ 0.2
RIYT	0.926
RIDR	≤ 0.2
RISF	0.21
NRPF	≤ 0.2
CRDC	≤ 0.2
QFLC	≤ 0.2

From a collection of fitness landscapes (doi:10.1016/j.celrep.2020.107928)
